# Legend:
# Experiment in all cases: PBM binding z-score (relative to random genomic background probes); higher = stronger binding; sequences stand for … in GC…GCGATTGACAGCGTAGAATGAAGG
# [1] = test system: RARb homodimer (NR concentration 270 nM)
# Outline: (§1)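 Antibodies against each partner of ligand-free nuclear receptor dimers (one per run) detected binding on custom Agilent 4×180K protein-binding microarrays after 1 h incubation. The double-stranded probes had 34-nt variable regions carrying direct-repeat seeds, single-nucleotide variants, half-site ablations and random human genomic background sequences. Binding z-scores, from regression-normalized fluorescence, use the random background probes as reference.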
# [2] = test system: RARg:RXRa (NR concentration 270 nM, RXRa partner concentration 90 nM)
# Outline: as §1
# [3] = test system: RARg homodimer (NR concentration 270 nM)
# Outline: as §1
# [4] = test system: RXRa DBDmut IVT, anti-RXR (DBD mutation: RXRa K156A/R161A, NR concentration 90 nM)
# Outline: as §1
# [5] = test system: RXRa homodimer (NR concentration 180 nM)
# Outline: as §1
# [6] = test system: THRa:RXRa (NR concentration 90 nM, RXRa partner concentration 90 nM)
# Outline: as §1
# [7] = test system: THRa homodimer (NR concentration 90 nM)
# Outline: as §1
# [8] = test system: VDR:RXRa (NR concentration 270 nM, RXRa partner concentration 90 nM)
# Outline: as §1
# [9] = test system: VDR homodimer (NR concentration 270 nM)
# Outline: as §1
Sequence,PBM binding z-score [1],PBM binding z-score [2],PBM binding z-score [3],PBM binding z-score [4],PBM binding z-score [5],PBM binding z-score [6],PBM binding z-score [7],PBM binding z-score [8],PBM binding z-score [9]
ATCGAAAGGTCGAAGGGGAGTATACCCACCCGAA,2.2,3.86,3.58,0.681,4.21,1.73,-0.345,2.67,0.649
AACTCTAGGTAAAGTTCAGTGAAAGATCGATAGA,2.3,1.97,2.32,1.44,1.19,0.938,-0.396,1.15,1.64
CGTCCAAGGACATAGGAGGTCAGTGAAGACAGAT,3.17,2.46,3.05,0.749,1.64,3.54,1.83,2.2,1.48
TCTGCTAGGTGAGTTGGTCAGCTAACGAGCTGCC,-0.359,-0.346,-0.369,-0.485,-0.331,-0.346,-0.955,-0.769,-0.985
TTACTAAGGTGAAAGGTCGTTGATGCACGCCTTG,3.02,4.74,2.37,1.45,6.58,4,2.17,3.59,1.78
CGAACTAGGTCAGAACAGCACAGTGAAGGATGAT,1.96,2.44,3.04,0.779,1.28,1.16,0.326,0.261,0.463
ATCTCTAGGTAAGACTCAGTTCAGTGAGGAACGC,0.438,0.383,0.447,0.293,0.124,0.714,0.481,0.748,1.3
TCTTGTAGATCAAGCAGGTTAAGACAGCCTGAGT,0.295,-0.0241,-0.105,0.547,0.368,0.23,-0.66,0.279,-0.155
GATACAGGGTCAGCTGGAGGCCAGAGTATGGAAA,3.23,6.73,5.23,1.38,4.35,3.16,0.136,3.29,0.57
TGTCAAAGTTGAAAGGTAACGTAAGTATCCACAC,1.36,2.23,1.4,-0.369,2.69,1.77,-0.382,0.996,-0.281
TAGCCTAGTTCATGGGCCAGTATACCACGCGAAC,1.05,0.816,0.746,1.37,0.734,0.187,0.00574,0.685,1.42
AGTCAAAGTTCAGGACGAGCTAACGTAAAGCACG,2.77,4.22,4.84,2.68,2.83,1.95,0.278,1.8,1.5
ACTGGGAGGACAAAGGTCAGAGCTACGCCAGTGA,4.78,6.22,5.14,1.06,5.47,3.85,1.25,3.73,1.41
CGTCCAAGGTCAATGCTAGGTCAGTGACAGCATT,4.95,7.61,6.78,3.65,5.25,4.63,2.99,4.87,2.97
CCGACTCGGGCAAGGTTACCATAACGCACAGCCA,1.08,1.01,0.939,-0.233,1.11,1.19,0.176,-0.103,-0.43
ATCTCTAGTTAAAAGTTCAGTGAATCCCGAGGAT,2.34,1.3,1.76,0.966,0.844,0.672,0.242,1.29,2.12
GCTATTAGTTGAAAGGGCAAACGAATGATTCTCG,1.86,1.24,1.06,0.931,1.38,0.777,-0.332,0.622,0.589
AATAAAGGGTCACTAGGCCAGAGTAGGTACGAAT,4.18,5.83,6.43,2.48,5.89,2.82,0.263,4.04,2.36
CCTTACGAGTCACGAGGTTATAGCACGACGAGCG,1.11,1.27,1.04,0.554,1.8,1.9,1.19,1.7,1.26
GATACAGGGTCAAGGCCAGAGCACGCGTATTGAT,3.82,5.4,4.9,2.27,5.45,3.6,1.34,4.21,1.92
CGAACGAGGGCATGAGTTGATAGAAAATGCCGAT,0.815,1.29,1.56,2.47,0.995,1.28,-0.093,1.29,1.74
TCTGCTTGGTCAGTTGGTCAGCTAACGAGCTGCC,0.226,-0.172,-0.0396,-0.00109,-0.439,-0.465,-0.841,-0.451,-1.2
ACAAGTTGGTCAGCTGAGGTCACACACAATTCGG,4.58,4.2,3.99,2.18,4.19,5.13,5.16,4.66,3.37
ATACCAAGGTGATCGTGAGGTCGTCGATACTAAC,1.61,2.45,0.868,0.301,1.56,3.52,2.54,2.72,1.95
CAAACTAGGTGAAAGGTCAAAGTCGAGCCAACCA,4.61,7.35,6.17,2.27,8.91,4.19,1.31,5.23,2.49
ATATGTTGGTTAAGGGTCATTCAGGTTGGTTCGC,3.84,4.07,3.25,2.11,4.9,3.25,2.24,5.55,4.89

# From the supplement of paper PMC6555819
